# MITF TRPM1 HTS: activators of MITF-driven TRPM1 promoter activity in SK-MEL-5 cells. SK-MEL-5 TRPM1-promoter luciferase, 24 h; % of positive control, neutral wells = 0. activation, % at 12.5 µM. hit rate 0.75% among 300,000;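 active = mean activation of at least 80% with every replicate also reaching 80%; inconclusive = mean reaches 80% but some replicate falls short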;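 also: 0% = neutral control wells and 100% = parthenolide positive control wells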
# Wnt act: activates Wnt/beta-catenin signaling in a reporter cell assay; AID 743398; activator, plate reader; activation, % at 9.35 µM; hit rate 1.2% among 300,000; in the data active = activation above about 30%, passing the limit was not always enough; inconclusive = no clear call, values can overlap the other calls;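 also: 0% = neutral control wells and 100% = positive control wells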
# TRPM1 prom inh: inhibitors of MITF-driven TRPM1 promoter in melanoma cells | AID 488899 | inhibition, % at 12.5 µM | hit rate 0.83% among 330,000 | SK-MEL-5 TRPM1 promoter luciferase, 24 h;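 active = mean inhibition across replicates of 60% or more, whatever share of single replicates reaches that level; inconclusive = some that reach 60%, reason not given; inactive = mean inhibition across replicates below 60%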
# PfHsp90 set2: inhibits growth of yeast expressing Plasmodium falciparum Hsp90 | S. cerevisiae expressing PfHsp90, BacTiter-Glo ATP, 48 h; yeast lacking PDR1 and PDR3 efflux regulators | inhibition, % at 9.4 µM | hit rate 0.32% among 310,000 | AID 504621;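 active = every replicate shows inhibition above about 80%, whatever the replicate mean, limit read from the data; inconclusive = mean inhibition reaches the set limit but some replicate falls short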;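 also: 0% = DMSO neutral controls and 100% = 20 µM radicicol positive controls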
# NSD2 HMT inh: NSD2 (human) methyltransferase inhibition. NSD2 peptide methylation, AlphaScreen, 120 min. inhibition, % at 12.5 µM. hit rate 0.54% among 310,000; in the data active = inhibition above about 50%
# Glyco luc inh: N-linked glycosylation inhibition; reporter increase, % at 12.5 µM; hit rate 0.23% among 360,000; AID 588692; D54 ERlucT glycosylation luciferase reporter, 24 h; percent of 100 nM tunicamycin response;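 active = mean luciferase reporter signal, scaled so untreated is 0 and the glycosylation-blocking control 100, at or above a set limit in every replicate; inconclusive = mean reaches the limit but not every replicate does; inactive = mean below the limit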;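 also: luciferase carries N-glycosylation sites so blocking glycosylation raises the light; 0% = median of neutral control wells and 100% = median of 100 nM tunicamycin wells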
# The depositor's hits bear a star; u = inconclusive; x = no result shown; ! = repeats disagree. An excerpt weighted towards active compounds, which were near 2.9% of everything screened.
SMILES,MITF TRPM1 HTS,Wnt act,TRPM1 prom inh,PfHsp90 set2,NSD2 HMT inh,Glyco luc inh
O=C(COC(=O)/C=C/c1cc(Br)ccc1F)Nc1ccc2[nH]c(=O)[nH]c2c1,-4,-3,4,-33,9,1
Cc1cc(O)cc(=O)n1-c1ccc(OC(F)F)cc1,x,0,x,x,x,x
C#CCSc1nnc(-c2ccc(O)cc2)o1,u,46*,-77,-166,-6,2
C1CCC(C(CC2CCCCN2)C2CCCCC2)CC1 (stereo not given),-80,-2,81*,8,x,-1
Cc1cc(C(=O)CSc2nnnn2C)c(C)n1-c1cccc(F)c1,98*,x,-94,-7,7,-5
O=C1CCCN1CCC(=O)N1CCCC(CO)(Cc2ccccc2)C1 (stereo not given),49,32*,-44,15,-4,3
CCc1noc(C)c1C(=O)N1CCCC(C(=O)c2cc(F)ccc2OC)C1 (stereo not given),3,2,-3,23,-1,3
c1ccc(-c2cc(NCCN3CCCCC3)c3ccccc3n2)cc1,-49,0,52,1,7,71*
C[C@@H]1C=CCCO[C@]12C(=O)N(Cc1ccccc1C(F)(F)F)c1cccc(Br)c12,x,-5,x,x,x,x
O=C(O)c1ccc2cccnc2n1,16,-2,-7,x,0,4
CCCN1C(=O)/C(=C/c2ccc(N3CCCC3)c(C)c2)NC1=S,18,7,-14,-44,0,-5
Cc1ccc(O)c(-c2cc3ccccc3[nH]2)c1,20,37*,-20,-10,5,-2
CCCCNc1c(-c2ccc(SC(C)CC)cc2)nc2cnccn12 (stereo not given),10,x,-8,107*,x,-14
COc1ccc([C@H]2C[C@H](n3cc(COC(=O)c4ccccc4)nn3)[C@@H](O)CN2C(=O)c2cccs2)cc1,x,-1,x,x,x,-1
CCOC(=O)c1ccc(N/C=C\C(=O)c2cccc(OC)c2)cc1,96*,x,-86,6,-2,-2
CC(Oc1ccccc1F)C(=O)NNC(=O)CC(C)c1ccccc1 (stereo not given),1,-1,-5,-3,-2,2
Cc1cc(C(=O)Nc2cnc3ccccc3c2)ccc1[N+](=O)[O-],3,22,-1,-2,x,-7
CCOC(=O)c1[nH]c(C)c(C(=O)Nc2cc(OC)ccc2OC)c1C,-6,x,7,-4,0,35*
CCOC(=O)C1=C(CC)Nc2ccccc2N=C1NC(=O)c1cc(C)on1,-8,2,10,16,-1,-2
Cc1ccc(C(=O)Nc2cccc(-c3ccc(N4CCOCC4)nn3)c2)cc1[N+](=O)[O-],103*,33*,-97,-20,0,-3
O=C(NC(=S)Nc1ccccc1O)c1ccc(-c2ccc(Cl)cc2)o1,-12,x,14,-38,0,1
CCCNC(=O)c1nnsc1S(=O)(=O)c1ccc(Cl)cc1,-86,-7,86*,105*,3,-13
CCOc1cc(/C=C\[N+](=O)[O-])ccc1OCC(=O)N1CCOCC1,-93,0,94*,-49,5,11
CC(C)c1ccc(S(=O)(=O)N2CCN(CC(=O)c3ccc(O)c(O)c3)CC2)cc1,-10,-3,6,-16,96*,0
O=C(c1ccc(F)cc1)c1cc2ccccc2o1,u,65*,-81,-3,x,-1
SMILES,MITF TRPM1 HTS,Wnt act,TRPM1 prom inh,PfHsp90 set2,NSD2 HMT inh,Glyco luc inh
O=C(Nc1ccc(Oc2cccnc2)cc1)c1ccc([N+](=O)[O-])cc1,6,-3,-8,18,-5,-1
Cc1ccc(-c2cc(C(=O)N3N=C(C(F)F)CC3(O)C(F)F)c3ccccc3n2)cc1C (stereo not given),24,x,-18,113*,0,-7
O=C(c1ccccc1)c1ccc(N2CCCC2)cc1,94*,20,-110,2,3,0
Cc1cc(C)c2c(N)c(C(=O)Nc3nccs3)sc2n1,x,39*,44,8,-6,-20
O=C(Nc1cccc(C(F)(F)F)c1)Nc1ccc(N2CCCC2)c(S(=O)(=O)Nc2ccccc2Cl)c1,-69,x,72*,-12,0,-12
Fc1ccc2cnc(C3=CCCCC3)cc2c1,103*,33*,-102,-13,x,-1
CCCCCCC(=O)N(O)C1CC(=O)N(c2ccc(Br)cc2)C1=O (stereo not given),x,3,6,119*,x,68*
COc1cc(/C=N/N2CCOCC2)ccc1OCc1ccccc1,53,13,-50,18,4,-3
O=C(Nc1ccc(N2CCOCC2)c(Cl)c1)c1cccnc1Cl,11,-4,-11,-3,-7,-2
O=C1c2ccccc2C(=O)c2[nH]c(=O)[nH]c21,-99,1,101*,-8,35,-17
CN(C(=O)CSc1ncnc2sccc12)C1CCCCC1,72,47*,-74,x,-2,-1
COc1cccc(-c2cc(C(=O)N3CCOCC3)no2)c1,57,28,-62,-78,-5,-6
NS(=O)(=O)c1ccc(CCNC(=O)CSc2nnc3ccccn23)cc1,7,0,-8,-8,-1,2
O=C(O)c1ccc(N/N=C/C=C/c2ccccc2[N+](=O)[O-])cc1,112*,10,-113,-12,x,4
CCS(=O)(=O)c1ncc(Cl)c(C(=O)Nc2ccc(S(=O)(=O)N3CCC(C)CC3)cc2)n1,-96,-19,97*,-17,13,-25
O=C(Nc1nc(-c2cccc3ccccc23)cs1)c1ccc2c(c1)S(=O)(=O)c1ccccc1C2=O,-61,10,63*,-11,-1,-1
Cc1nc(NCC(c2ccccc2)N(C)C)c2c(C)c(C)sc2n1 (stereo not given),x,-1,5,-8,4,1
CC(C)(N[C@@H](Cc1c[nH]c2ccccc12)C(=O)NCCc1c[nH]c2ccccc12)C(=O)NC1CCCCC1,x,x,x,x,-2,x
Cc1ccc(OCC(=O)NCCCNC(=O)c2ccncc2)cc1,-8,-3,8,5,-1,-2
c1ccc2[nH]c(SCC3CCCCO3)nc2c1 (stereo not given),87*,40*,-89,x,3,-7
Cc1cc(=O)cc(C)n1-c1ccc(Cl)cc1,-5,-1,4,x,-2,2
COc1ccc(CNCCC(c2ccc(F)cc2)c2ccc(OC(C)C)cc2)cc1OC (stereo not given),x,-6,15,-26,x,-3
Cc1ccc(Cn2nc(-c3ccccc3)nc2-c2ccccc2)cc1,63,55*,-74,-15,-5,-2
O=C(CN1CCN(CC(=O)Nc2ccccc2Cl)CC1)Nc1ccc2c(c1)OCCO2,5,x,-6,-25,1,-1
Cc1ccc2cc(/C=C/C(=O)c3ccco3)c(Cl)nc2c1,x,60*,x,x,2,21
O=C(CN1C(=O)/C(=C\C=C\c2ccccc2)SC1=S)Nc1ccc(F)cc1,7,-1,-1,-21,-3,-1
COc1ccc(-n2nnnc2C(c2cc3ccccc3o2)N2CCN(C/C=C/c3ccccc3)CC2)cc1 (stereo not given),x,-4,x,x,x,-4

# Compound activity as filed in PubChem BioAssay.
